From PubChem
aSyn 5UTR act – Activators via SNCA 5'UTR binding, MLPCN; alpha-synuclein 5'UTR reporter, activators screen; activity score, % (tested at 7.5 µM), hits read low; hit rate 7.1% among 300,000; in the data active = activity score below about -60%
An asterisk follows results filed as active. Only a sample is shown.

How did COc1ccc(OC)c(NS(=O)(=O)c2ccc(N3CCCC3=O)cc2)c1 do in these assays?
aSyn 5UTR act: 110.7

What do the screens show for `COc1cccc(N(C(=O)c2cccs2)c2nc3ccccc3s2)c1`?
aSyn 5UTR act: -154.3*

Results for CCc1cc2c(=O)c(-c3ccc4c(c3)OCCO4)coc2cc1OS(C)(=O)=O ?
aSyn 5UTR act: -115.8*

Results for O=C(CSc1ccccc1)NCc1ccccc1 ?
aSyn 5UTR act: -68.5*

What do the screens show for `Cc1nc(NC(=O)/C=C/c2ccccc2)sc1C(=O)N(C)C`?
aSyn 5UTR act: -165.8*

Results for O=c1n(-c2ccc(Br)cc2)cnn1-c1ncccc1[N+](=O)[O-] ?
aSyn 5UTR act: -101.1*

How did O=C(/C=C/c1ccccc1)Nc1ccc(Br)cn1 do in these assays?
aSyn 5UTR act: -124.6*

Results for CCC(=O)N/C(N)=N/c1nc(C)c2cc(OC)ccc2n1 ?
aSyn 5UTR act: -106.5*

How did CC1CC(C)CN(C(=O)/C=C/c2ccc([N+](=O)[O-])s2)C1 (stereo unspecified) do in these assays?
aSyn 5UTR act: -96.7*

How did O=C(Nc1ccc2c(c1)nc1n2CCOC1)C1CCCCC1 do in these assays?
aSyn 5UTR act: -105.7*

Results for O=C(Nc1ccc(N2CCCCCC2)cc1)c1ccccc1Cl ?
aSyn 5UTR act: -252.4*

What do the screens show for `CN(C)C(=O)c1cc(C(=O)c2ccc(F)cc2Cl)c[nH]1`?
aSyn 5UTR act: -92.6*

What do the screens show for `CCOC(=O)N1CCN(C(=O)CCNS(=O)(=O)c2ccc3c(c2)c(=O)n(C)c(=O)n3C)CC1`?
aSyn 5UTR act: -153.0*

How did C/C(=N\NC(=O)COc1ccc(C(C)(C)C)cc1)c1cc2ccccc2o1 do in these assays?
aSyn 5UTR act: -109.3*

Results for O=c1nc(/C=C/c2cc([N+](=O)[O-])ccc2Cl)cc(C(F)(F)F)[nH]1 ?
aSyn 5UTR act: -67.1*

How did S=C(NCc1ccc(Cl)c(Cl)c1)Nc1ccc2c(c1)OCO2 do in these assays?
aSyn 5UTR act: -109.9*

How did Cc1cc2ccccn2c1C(=O)Nc1ccccc1 do in these assays?
aSyn 5UTR act: -109.1*

What do the screens show for `Cc1nc(NC(=O)c2ccccc2)sc1-c1csc(Nc2ccc(Cl)cc2)n1`?
aSyn 5UTR act: -64.6*

What do the screens show for `Nc1nc(-c2nc3ccccc3[nH]2)cs1`?
aSyn 5UTR act: -86.2*

What do the screens show for `COc1ccc(/C=C/C(=O)Nc2cc(C)nn2-c2nc3ccccc3[nH]2)cc1`?
aSyn 5UTR act: -84.9*

What do the screens show for `CCOC(=O)C1(CCCc2ccccc2)CCN(Cc2cnc(C)s2)CC1`?
aSyn 5UTR act: -62.5*

Results for Cc1cc(NC(=O)c2cncc(Br)c2)ccc1NC(=O)c1cc2ccccc2o1 ?
aSyn 5UTR act: 78.0

Results for COc1ccc(OCCn2c(=O)sc3ccccc32)cc1 ?
aSyn 5UTR act: -142.4*

How did Cc1cccn2cc(-c3cccc(NC(=O)c4cccs4)c3)nc12 do in these assays?
aSyn 5UTR act: -73.2*

What do the screens show for `Cc1nc(CNC(=O)c2cc(COc3c(F)cccc3F)on2)cs1`?
aSyn 5UTR act: 41.5

Results for Cc1ccc(NC(=O)c2ccc([N+](=O)[O-])cc2Cl)nc1 ?
aSyn 5UTR act: -119.2*

What do the screens show for `Cc1cc(C(=O)Nc2ccc(Cl)cc2)c(C)n1-c1ccccc1`?
aSyn 5UTR act: 86.6

What do the screens show for `Oc1ccc(-c2csc(Nc3ncccn3)n2)cc1O`?
aSyn 5UTR act: -177.8*

Results for COC(=O)/C(=C1/Oc2ccc(C)cc2S1)C(F)(F)F ?
aSyn 5UTR act: -152.3*

How did Cc1ccccc1-c1nnn(Cc2ccc(F)cc2Cl)n1 do in these assays?
aSyn 5UTR act: -86.3*

Results for O=C(NCC1CCCCC1)c1cc2ccccc2cc1O ?
aSyn 5UTR act: -109.1*

What do the screens show for `O=C(c1cccs1)N1CCC(c2ccccc2)C1` (stereo unspecified)?
aSyn 5UTR act: -139.8*

How did CC(=O)Nc1sc(C)c(C)c1C(=O)OCC(=O)N(CC(C)C)c1c(N)n(Cc2ccccc2)c(=O)[nH]c1=O do in these assays?
aSyn 5UTR act: 77.3

What do the screens show for `O=C(Nc1ccncc1)c1cc2ccccc2cc1O`?
aSyn 5UTR act: -78.7*

What do the screens show for `O=C(/C=C/c1cccc(Cl)c1)NCCc1ccccc1`?
aSyn 5UTR act: -67.5*

Results for COC(=O)c1c(-c2cccnc2)csc1NC(=O)c1cc(C)on1 ?
aSyn 5UTR act: -231.2*

How did c1ccc(COc2ccc(OCCCNC3CCCC3)cc2)cc1 do in these assays?
aSyn 5UTR act: -70.3*

How did O=C(C[n+]1cc(-c2ccccc2)n2c1CCC2)Nc1nc(-c2ccccc2)cs1 do in these assays?
aSyn 5UTR act: -73.1*

How did CC(=O)c1sc(NC(=O)c2ccco2)nc1-c1ccccc1 do in these assays?
aSyn 5UTR act: -115.0*

What do the screens show for `CN(C)c1ccc(/C=C(/C#N)C(=O)NCc2ccccc2)o1`?
aSyn 5UTR act: -96.2*

What do the screens show for `CCc1ccc(C(=O)Nc2cc(C)ccc2F)s1`?
aSyn 5UTR act: -143.0*

What do the screens show for `COCCn1c(C)cc(C(=O)CN2C(=O)NC3(CCCCCCC3)C2=O)c1C`?
aSyn 5UTR act: -99.2*

Results for COc1ccc(NC(=O)/C=C/C(=O)O)cc1Cl ?
aSyn 5UTR act: -104.7*

Results for O=C(NCCc1ccccc1)Nc1cccc(Cl)c1 ?
aSyn 5UTR act: -87.9*

What do the screens show for `CCC(=O)n1nc(-c2ccc(OC)cc2)nc1NCc1cccs1`?
aSyn 5UTR act: -102.4*

Results for CCOC(=O)c1[nH]c2ccccc2c1NC(=S)Nc1cc(C)ccc1C ?
aSyn 5UTR act: -87.9*

Results for Nc1[nH]n(-c2ccccc2)c(=O)c1N=Nc1ccc2c(c1)OCO2 ?
aSyn 5UTR act: -204.6*

Results for Cc1cc(N2CCOCC2)nc2ccc(NC(=O)CCC(=O)N3CCN(c4ccc(F)cc4)CC3)cc12 ?
aSyn 5UTR act: -72.1*

How did CCc1cc(C(=O)Cc2nc3ccccc3[nH]2)c(O)cc1O do in these assays?
aSyn 5UTR act: -183.4*

What do the screens show for `O=C1CSC2=NCN(c3ccc4c(c3)OCO4)CN12`?
aSyn 5UTR act: -146.8*

How did Oc1ccc(N=Nc2ccccc2)cc1 do in these assays?
aSyn 5UTR act: -144.6*

How did Nc1ccccc1-c1nc2ccccc2[nH]c1=O do in these assays?
aSyn 5UTR act: -141.1*

What do the screens show for `Cc1cc([N+](=O)[O-])ccc1NC(=O)c1cc2ccccc2o1`?
aSyn 5UTR act: -115.2*

How did O=C(N/N=C\c1cc(Cl)ccc1O)c1ccc(S(=O)(=O)N2CCCCC2)cc1 do in these assays?
aSyn 5UTR act: 112.5

Results for Nc1cc(C(=O)OCC(=O)N2CCCC2)ccc1Cl ?
aSyn 5UTR act: -61.5*

Results for CC(=O)Nc1nc(C)c(-c2csc(Nc3cccc([N+](=O)[O-])c3)n2)s1 ?
aSyn 5UTR act: 66.7

Results for COc1cc(C(=O)NC(=S)NNC(=O)c2cnccn2)cc(OC)c1OC ?
aSyn 5UTR act: 78.9

How did CN(C)/N=C/c1ccc(OS(=O)(=O)c2ccccc2)cc1 do in these assays?
aSyn 5UTR act: -157.2*

What do the screens show for `CC(=Nc1ccc(Br)cc1)c1sc2ccccc2c1O`?
aSyn 5UTR act: -125.0*

Results for CSc1ccccc1OCc1cc(C(=O)N(C)Cc2nonc2C)no1 ?
aSyn 5UTR act: -119.2*

How did O=C(COC(=O)c1ccc2[nH]c3c(c2c1)CCCC3)Nc1ccccc1 do in these assays?
aSyn 5UTR act: -63.9*

How did COc1ccc(C(=O)Nc2cccc(-c3ccc(N4CCOCC4)nn3)c2)cc1OC do in these assays?
aSyn 5UTR act: -70.1*
